Potency, activity (max response) and viability, % of control data for 38 compounds are collected here from PubChem BioAssay (NCATS).

“And” between values parts separate entries of the source, which are not always exact repeats. Identical values can stand only once. Inconclusive results are not listed. Unmarked numbers belong to inactive results. The source made the active and inactive calls. The call rests on the fitted dose curve; in most records, active means well fitted curve in the direction sought with a large enough effect; inconclusive means small, poorly fitted or top-dose-only effect, or another doubt; inactive means no such curve, though single readings can be large; an effect the other way counts as inactive or inconclusive.

A short description of assay [1]: Viability qHTS for spleen associated tyrosine kinase inhibitor (SYKi) naive MV4-11 cells (AID 1963823). Further: nearly all actives have a fitted effect of over 40% in size. In short, it runs like this:
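SYK inhibitor-naive MV4-11 cells, 500 per well, exposed to compounds for 72 hr at 37 C, 5% CO2. Viability read as CellTiter-Glo luminescence after 10 min at room temperature.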
A general note: qHTS replaces the single test concentration by a dilution series.

Assay [2] can be described thus: Cellular viability qHTS for adrenocortical cancer (ACC) cell line SW-13 (AID 1963989). Further: nearly all actives have a fitted effect of over 65% in size.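 On activity (max response): cells grown in serum-free medium with ITS supplement; on the % scale 0 is the no-effect control and ±100 the full control effect.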 The settings on record: SW-13 ACC cells viability, CellTiter-Glo, 48 h; activity (max response): stronger effect = lower value. Summed up:
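Luminescent ATP read-out (CellTiter-Glo, 20 min at room temperature) measured metabolically competent SW-13 cells after 48 h compound treatment. Final concentrations spanned up to 46 uM; bortezomib served as positive control.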

Assay [3] can be described thus: Cellular viability qHTS for adrenocortical cancer (ACC) cell line NCI-H295R (AID 1963990). Further: nearly all actives have a fitted effect of over 60% in size. Summed up:
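IC50 and maximal efficacy derive from four-parameter logistic modelling of titration curves, with reads scaled between DMSO-only wells (0%) and doxorubicin hydrochloride (100% inhibition). Compounds spanned up to 46 uM over 48 h.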

A short description of assay [4]: Viability qHTS for spleen associated tyrosine kinase inhibitor (SYKi) drug resistant MV4-11 cells (AID 1963824). Further: nearly all actives have a fitted effect of over 35% in size. In short, it runs like this: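 SYK-inhibitor-resistant MV4-11 AML cells were seeded at 500 per well onto compound and cultured 72 hours (37 °C, 5% CO2). CellTiter-Glo was then added, and after 10 min at room temperature, luminescence gave viability.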
Potency means the concentration at half of the fitted maximal effect.

Consider `Cc1cc(C)cc(OCC2CNC(=O)O2)c1` (stereo not given), for which the Potency result in assay [1] and in assay [3] was “inactive” in each case. For the same compound, the activity (max response) in assay [2] was 4.02%.

`CCCCC(CC)COC(=O)c1ccc(N(C)C)cc1` (stereo not given): the Potency entry in assay [1] and in assay [3] was “inactive” each time. Moreover, in assay [2], the activity (max response) was -4.79%. Regarding `CN1C(CSCC(F)(F)F)Nc2cc(Cl)c(S(N)(=O)=O)cc2S1(=O)=O` (stereo not given), the Potency entry in assay [1] and in assay [3] was “inactive” in each case. The activity (max response) in assay [2] is -6.86%.

For the compound `CC(C)Oc1ccc(-c2nn([C@@H](C)c3oc4ccc(F)cc4c(=O)c3-c3cccc(F)c3)c3ncnc(N)c23)cc1F`, the Potency in assay [1] was 14.8 µM (active). In assay [2], the activity (max response) was 7.73%. In assay [3], the Potency result is “inactive”.

Take `CC1(C)O[C@@H]2C[C@H]3[C@@H]4CCC5=CC(=O)C=C[C@]5(C)[C@H]4[C@@H](O)C[C@]3(C)[C@]2(C(=O)CO)O1`: the Potency result in assay [1] and in assay [3] was “inactive” throughout. In assay [2], the activity (max response) was -6.19%. On to `Cc1ccc(O)c(-n2nc3ccccc3n2)c1`, for which the Potency entry in assay [1] and in assay [3] was “inactive” in each case. Further, in assay [2], the activity (max response) is -8.34%.

Consider `O=C1c2ccccc2S(=O)(=O)N1CCCCN1CCN(c2ncccn2)CC1`, for which the Potency result in assay [1] and in assay [3] was “inactive” in each case. Also, the activity (max response) in assay [2] was -8.3%. Turning to `CC(C)=CCC[C@@](C)(O)[C@H]1CC=C(C)CC1`, the Potency entry in assay [1] and in assay [3] was “inactive” throughout. For the same compound, the activity (max response) in assay [2] is 18.9%.

With `CCCOC(=O)c1ccc(N)cc1`, the Potency result in assay [1] and in assay [3] was “inactive” each time. As to `CCN(CC)C(=O)Cc1csc(NS(=O)(=O)c2cccc(Cl)c2C)n1`, the Potency result in assay [1] and in assay [3] was “inactive” each time. Further, in assay [2], the activity (max response) was -19.2%. Take `NCCNCCNCCN`: the Potency result in assay [1] and in assay [3] was “inactive” in each case. Also, the activity (max response) in assay [2] is 13.6%. Turning to `CNC(=O)c1ccccc1Nc1nc(Nc2ccc3c(c2OC)CCC[C@@H](N2CCN(CCO)CC2)C3)ncc1Cl`, the values for the Potency in assay [1], in assay [2] and in assay [3] were 0.366 µM (active), 15.8 µM (active) and 2.82 µM (active), respectively.

Consider `O=C1OC2(c3ccccc31)c1cc(I)c(O)c(I)c1Oc1c2cc(I)c(O)c1I`, for which the Potency entry in assay [1] and in assay [3] was “inactive” in each case. Consider `Cc1ncc(CO)c(CN)c1O`, for which the Potency entry in assay [1] and in assay [3] was “inactive” in each case. For the same compound, in assay [2], the activity (max response) is 7.61%.

Turning to `O=C1c2cccc(O)c2C(=O)c2c(O)cccc21`, the Potency entry in assay [1] and in assay [3] was “inactive” in each case. The activity (max response) in assay [2] is 1.51%.

In the case of `CN(C)C[C@@H]1CCn2cc(c3ccccc32)C2=C(C(=O)NC2=O)c2cn(c3ccccc23)CCO1`, the values for the Potency in assay [1], in assay [2] and in assay [3] were 0.186 µM (active), 28.2 µM (active) and 31.6 µM (active), respectively. For `CC[N+](CC)(CC)CCOc1ccc(/C=C/c2ccccc2)cc1`, the Potency entry in assay [1] and in assay [3] was “inactive” throughout. For `[2H]c1nc(C)nc([2H])c1-c1cc(NC[C@@H](C)c2cccc3c(C(=O)NC)ccnc23)ncn1`, the Potency result in assay [1] and in assay [3] was “inactive” throughout. Besides, the activity (max response) in assay [2] is 14.2%. On to `O=C(O)CC(C(=O)O)n1c(O)c(C2=c3cc(Br)ccc3=NC2=O)sc1=S` (stereo not given), for which the Potency entry in assay [1] and in assay [3] was “inactive” throughout. Besides, in assay [2], the activity (max response) is -4.1%. With `CN1CC(=O)N2[C@H](c3ccc4c(c3)OCO4)c3[nH]c4ccccc4c3C[C@@H]2C1=O`, the Potency result in assay [1] and in assay [3] was “inactive” in each case. Also, the activity (max response) in assay [2] is 17.1% and 13.1%.

For the compound `CC1=C2CC(C)(C)CC2C(O)C2=C(C1)C(=O)OC2O` (stereo not given), the Potency entry in assay [4] is “inactive”. The same measure, in the same setting: in the case of `COc1cc(CCc2ccc(OCC=C(C)C)cc2)cc(OC)c1OC` it was 5.7 µM (active); in that of `CCCCC(=O)O[C@]1(C(=O)CO)CC[C@H]2[C@@H]3CCC4=CC(=O)CC[C@]4(C)[C@H]3[C@@H](O)C[C@@]21C`, “inactive”. Still for that read-out and setting: with `COc1ccc(-c2csc(NC(=O)[C@H]3CCCCN3S(=O)(=O)c3ccc(C)cc3)n2)cc1` the figure was 5.17 µM (active). In the case of `C/C=C(\C)C(=O)OC1C[C@@]2(COC(C)=O)O[C@H]2/C=C\[C@@]2(C)O[C@@H]2[C@H]2OC(=O)C(COC(C)=O)=C12` (stereo not given in full), the Potency in assay [4] is 4.47 µM (active). As for `CC(C)=CCC(O)[C@](C)(O)C1[C@H](O)C[C@@]2(C)C3CC=C4C(C[C@H](O)[C@@H](O[C@@H]5O[C@H](CO)[C@@H](O)[C@H](O)[C@H]5O)C4(C)C)[C@]3(C)C(=O)C[C@]12C` (stereo not given in full), the Potency entry in assay [4] was “inactive”.

Regarding `O=C(O)c1ccc(NC(=O)[C@H](CC2CCCC2)n2cnc(C(F)(F)F)c2)nc1`, the Potency in assay [4] is 2.91 µM (active). On the same count and under the same terms, in the case of `O=C(/C=C/c1nc2ccccc2[nH]1)c1c(-c2ccccc2)c2cc(Cl)ccc2[nH]c1=O` it was 0.291 µM (active). On the same count and under the same terms, in the case of `CC1(C)CC(=O)C2=C(C1)NC(=S)NC2c1cccc(O)c1` (stereo not given) it was 0.58 µM (active); in that of `C=C1[C@H](OC(C)=O)[C@H]2[C@@H](OC(C)=O)[C@](C)(OC(C)=O)C[C@]2(OC(C)=O)C(=O)[C@H](C)/C=C/C(C)(C)C(=O)[C@H](OC(=O)C(C)CC)[C@H]1OC(C)=O` (stereo not given in full), “inactive”. As for `C=C(C(=O)O)[C@@H]1CC[C@@]2(C)CCC[C@@](C)(O)[C@@H]2C1`, in assay [4], the Potency entry was “inactive”. The same measure, in the same setting: with `CC1=C2CC3OC3(C)CCC3OC3(C)CC2OC1=O` (stereo not given) the figure was 3.66 µM (active); with `O=C(Nc1cc(C(F)(F)F)ccc1N1CCCCC1)c1ccncc1`, 14.6 µM (active); with `Cn1c(=O)c(F)c(Nc2ccc(I)cc2F)c2c(=O)n(CC(O)CO)cnc21` (stereo not given), 0.0259 µM (active).

Regarding `CCCCCCCCCCC(O)C1C=CC2C(=O)N(c3ccccc3)C(=O)C2N1Nc1ccc([N+](=O)[O-])cc1` (stereo not given), the Potency in assay [4] is 11.6 µM (active).

Regarding `CC(CCC1(O)OC2CC3C4CCC5CC(O[C@@H]6O[C@H](CO)[C@@H](O)[C@H](O)[C@H]6O[C@@H]6OC[C@@H](O)[C@H](O)[C@H]6O)C(O)CC5(C)C4CCC3(C)C2C1C)CO[C@@H]1O[C@H](CO)[C@@H](O)[C@H](O)[C@H]1O` (stereo not given in full), the viability, % of control in assay [4] was 86.8% [at 9.25 µM]. For the compound `Cn1c(CO)c(-c2ccccc2)c2cc([N+](=O)[O-])ccc21`, the Potency in assay [4] was 23.1 µM (active). Still for that read-out and setting: in the case of `COc1cc(/C=C/C(=O)OC[C@H]2O[C@H](O[C@]3(CO)O[C@H](CO)[C@@H](O)[C@@H]3O)[C@H](O)[C@@H](O)[C@@H]2O)cc(OC)c1O` it was “inactive”.
